Several values for one entry are separate records, joined by “and”; a condition that tells them apart may be missing. Identical values can stand only once. Results filed as inconclusive are left out. Activity calls are given as the source filed them. Unless noted, no cut-off is given here; in the data, nearly all actives have AC50 up to about 26 µM.

Test [1] is described as follows: JHH-DIPG-1 glioma cell viability, MIPE5.0 library, CellTiter-Glo luminescence, qHTS (AID 1347067).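 Note: cells exposed to compound for 48 hours before readout.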 Particulars: JHH-DIPG-1 glioma viability, CellTiter-Glo ATP luminescence.
Test [2] is described as follows: SU-DIPG-XXV glioma cell viability, MIPE5.0 library, qHTS (AID 1347068; cut-off not given, nearly all actives have IC50 up to about 30 µM;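 for IC50: cells exposed to compound for 48 hours before viability readout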).
Test [3] can be described thus: SU-DIPG-VI glioma cell viability, MIPE4.0 library, CellTiter-Glo luminescence, qHTS (AID 1347066; cut-off not given, nearly all actives have AC50 up to about 30 µM;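 note: cells exposed to compound for 48 hours before readout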). Particulars: CellTiter-Glo ATP luminescence.
Test [4] in a line: sensitizers of A549 cells to miR-34 induction, primary screen, imaging, A549 dox-inducible miR-34, nuclei and caspase counts (AID 1347080;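 active = compounds whose cell count with miR-34 switched on is under 0.7 times the count with it off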). Conditions: A549 miR-34 inducible, Hoechst nuclei count, 48 h.
The nature of test [5]: survival rescue of mitochondrial mutant cells in low glucose, primary screen, MELAS cybrids, Rieske KO mouse fibroblasts, CellTiter-Glo (AID 1508586;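 active = mean z-score across replicates of 1.96 or higher in either the MELAS or the Rieske mutant cell line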;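 note: z relative to plate mean and SD of compound and empty wells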).
Test [6] can be described thus: viability loss in pontine glioma line – cell-based, SU-DIPG-XXV, MIPE5.0, CellTiter-Glo, qHTS, dose response (AID 1347065).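 Note: cells exposed to compound for 48 hours before ATP readout.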 Particulars: CellTiter-Glo ATP luminescence.
Test [7] in a line: liver-stage malaria parasite growth inhibition, primary screen, cell-based, HepG2, luciferase luminescence, HepG2 viability (AID 624349; in the data active = parasite load remaining mostly below about 12%, no sharp cut-off; inactive = mostly above about 10%;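 note: 100% = mean of DMSO negative control wells on the same plate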). Conditions: P. berghei liver stage in HepG2, luciferase luminescence, concentration not given here; parasite load remaining: stronger effect = lower value; viability: measured here: HepG2 viability without parasites.
In test [8] the test system is Hepatitis C virus NS3 helicase. Briefly: HCV NS3 helicase inhibitors, primary screen, biochemical, fluorescence polarization, LOPAC1280 library (AID 687035; in the data active = inhibition above about 37%). Conditions: Purified HCV NS3 helicase, Cy5-dT15 ssDNA binding fluorescence polarization; stronger effect = higher value; concentration not given here.
Test [9] in a line: Cy5 fluorescence quenching or enhancement artefacts, artefact control for HCV NS3 helicase inhibitor project, biochemical, LOPAC1280 (AID 687037; call rule not given here). Particulars: Cy5-DNA-NS3h complex fluorescence interference counterscreen.
Test [10] can be described thus: phospholipid biosynthesis inhibitors in animal cells, primary screen, cell-based, LOPAC library, screen 4 (AID 1347384; call rule not given here). Conditions: phospholipid biosynthesis inhibition screen, at 10 µM.
Test [11] is described as follows: viability rescue of complex I mutant cybrids, primary screen, cell-based, galactose medium, ATP luminescence (AID 1645843;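 active = z-score of at least 1.8 in each of two replicates, scored against plate mean and spread of sample wells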;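 note: positive z means more ATP and so rescue of galactose-driven cybrid death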). Particulars: complex I mutant cybrid cells, 72 h, stronger effect = higher value.
The target of test [12] is NAD(+) hydrolase SARM1 (Homo sapiens) (UniProt Q6SZW1). Briefly: SARM1 TIR NADase inhibitors, cell lysate, NAD-Glo luminescence (AID 1508614;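 active = compound whose remaining NAD level is above about 45 nM, limit read from the data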;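 note: higher remaining NAD means stronger inhibition of SARM1 NADase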). Conditions: SAM-TIR HEK293T lysate NADase, at 1 µM, stronger effect = higher value.
The nature of test [13]: modifiers of HSF1 nuclear foci, imaging, Selleck Cancer Library (AID 1347162; in the data active = plate-normalised HSF1 focus index below about 0.46). Particulars: human cells, at 10 µM; SSMD: measured here: HSF1 foci SSMD mean; cell count: measured here: cell number; plate-normalised HSF1 focus index: stronger effect = lower value.
Test [14] can be described thus: kinase inhibitors against Plasmodium liver-stage infection, cell-based, known kinase inhibitor set, luminescence, hepatoma host viability (AID 624392; call rule not given here;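 note: infected cells incubated roughly two days before readout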). Conditions: Plasmodium liver stage in hepatoma cells, luciferase luminescence, concentration not given here; liver cell % of control: measured here: host liver cell viability; parasite % of control: stronger effect = lower value.

The mark [15] stands for this setting: stronger effect = lower value, cell number ratio, induced over uninduced.
The mark [16] stands for this setting: measured here: relative caspase fold change +Dox/-Dox.
Where [17] appears, read: measured here: total cells with miR-34 induction, stronger effect = lower value.
The mark [18] stands for this setting: measured here: total cells without miR-34 induction.
[19] abbreviates: MELAS cybrid survival, CellTiter-Glo 48 h, stronger effect = higher value.
Where [20] appears, read: Rieske KO mouse fibroblast survival, CellTiter-Glo 72 h.

NAD(+) hydrolase SARM1 (Homo sapiens), sequence (Q6SZW1 whole entry, looked up): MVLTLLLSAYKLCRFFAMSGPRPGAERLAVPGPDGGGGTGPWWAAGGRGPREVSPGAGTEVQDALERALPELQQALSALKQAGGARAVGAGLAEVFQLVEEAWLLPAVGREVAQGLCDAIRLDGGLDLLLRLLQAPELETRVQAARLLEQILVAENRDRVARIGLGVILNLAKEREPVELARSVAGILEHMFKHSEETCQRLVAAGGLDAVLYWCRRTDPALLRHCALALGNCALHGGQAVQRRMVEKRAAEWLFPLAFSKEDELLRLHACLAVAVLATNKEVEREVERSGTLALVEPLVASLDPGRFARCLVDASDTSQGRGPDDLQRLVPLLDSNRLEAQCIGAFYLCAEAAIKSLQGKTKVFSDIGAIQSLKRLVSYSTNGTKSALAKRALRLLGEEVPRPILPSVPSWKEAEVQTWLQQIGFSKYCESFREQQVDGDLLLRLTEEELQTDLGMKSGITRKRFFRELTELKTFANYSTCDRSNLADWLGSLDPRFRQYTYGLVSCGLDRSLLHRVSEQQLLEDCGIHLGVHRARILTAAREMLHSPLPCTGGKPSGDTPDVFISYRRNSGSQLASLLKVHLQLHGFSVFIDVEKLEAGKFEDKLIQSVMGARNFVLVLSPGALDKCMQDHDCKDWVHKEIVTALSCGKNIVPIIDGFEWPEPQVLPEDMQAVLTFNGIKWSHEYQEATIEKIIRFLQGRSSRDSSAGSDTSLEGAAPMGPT

Turning to `N#CN1CCC[C@@H](n2nc(-c3ccc(Oc4ccc(F)cc4F)cc3)c(C(N)=O)c2N)C1`, the molecule was classed as inactive in test [1] and in test [2].
As to `O=C(Nc1cccc(Br)c1)c1cccc(S(=O)(=O)N2CCCCCC2)c1`, the outcome in test [3] was inactive.
As for `Cn1cc(-c2ccc(-c3cncc(Cl)c3N3CCC4(CCNC4=O)CC3)cc2)cn1`, the result in test [1] and in test [2] was inactive.
In the case of `Cn1cc(-c2cnn3c(N)c(Br)c(C4CCCNC4)nc23)cn1` (stereo not given), in test [1], the molecule was called inactive. The results for the fold change in test [4] (setting [15]) and in test [4] (setting [16]) were 0.949 (inactive) and 0.873, respectively. The values for the cell count in [4] (setting [17]) and in [4] (setting [18]) were 6160 and 6490, respectively. In addition, the z-score in test [5] (setting [19]) is 0.0709 (inactive); in test [5] (setting [20]), -0.322.
Turning to `CC#CC(=O)N1CC[C@@H](n2c(=O)n(-c3ccc(Oc4ccccc4)cc3)c3c(N)ncnc32)C1`, in [2], the molecule was classed as inactive.
As to `Cc1cccc(CC(=O)N2CCc3c2ccc(-c2cn(C)c4ncnc(N)c24)c3F)n1`, the AC50 in test [6] was 10.5 µM (active). The fold change in test [4] (setting [15]) is 1.38 (inactive); in [4] (setting [16]), 0.997. Further, the figures for the cell count in test [4] (setting [17]) and in test [4] (setting [18]) were 7830 and 5660, respectively. Further, the z-score in [5] (setting [19]) was -0.412 (inactive); in test [5] (setting [20]) it was -0.298.
Take `CCN1/C(=C/C(C)=O)Sc2ccc(OC)cc21`: in test [7], the parasite load remaining was 36.4% (inactive). In test [7], the viability came out at 92.3%. Also, in test [8], the inhibition is -4% (inactive). In test [9], the fluorescence ratio (interference) is 0.9 (inactive). Moreover, the molecule was called inactive in [1], in test [2] and in test [10]. In addition, the fold change is 1.04 (inactive) in [4] (setting [15]) and 1.19 in [4] (setting [16]). The cell count in [4] (setting [17]) was found to be 7360; in [4] (setting [18]) it was 7040. Besides, in [11], the z-score is 0.785 (inactive).
Turning to `CCC(=O)N[C@H]1CC[C@H](C(=O)N(C)c2ccc(-c3nc4ccccc4o3)cc2)C1`, the molecule was classed as inactive in test [3] and in test [1].
Regarding `CC(C)OC(=O)CCC/C=C\C[C@@H]1[C@@H](/C=C/[C@@H](O)COc2cccc(C(F)(F)F)c2)[C@H](O)C[C@@H]1O`, the half-maximal activity concentration (AC50) in [3] was 23.5 µM (active). For the same molecule, the remaining NAD in [12] is 10 nM (inactive).
Turning to `C#CCC(Cc1cnc2nc(N)nc(N)c2n1)c1ccc(C(=O)N[C@@H](CCC(=O)O)C(=O)O)cc1` (stereo not given in full), the molecule was called inactive in test [1].
`O=C(Nc1cccc(C(F)(F)F)c1)c1cccc2cc(Oc3cc(CO)ncn3)ccc12`: in [2], the molecule was classed as inactive.
Take `NC(=O)c1ccc2nc(-c3ccc(Oc4ccc(Cl)cc4)cc3)[nH]c2c1`: in test [7], the parasite load remaining was 38.6% (inactive) and the viability came out at 91.3%. In [3], the molecule was called inactive. Besides, the result in test [2] was inactive. In test [13], the SSMD was 0.89, the cell count was found to be 6720 and the plate-normalised HSF1 focus index was 1.06 (inactive).
With `C[C@H]1CC2[C@@H]3CCC4=CC(=O)C=C[C@]4(C)[C@@]3(F)[C@@H](O)C[C@]2(C)[C@@]1(O)C(=O)CO` (stereo not given in full), the molecule was called inactive in test [1] and in [2].
As to `Cc1cccc(/C=N/Nc2cc(N3CCOCC3)nc(OCCc3ccccn3)n2)c1`, in [1], the outcome was inactive.
In the case of `CC(C)C(=O)Nc1ncc(-c2cc(C(F)F)nn2-c2c(Cl)cccc2Cl)s1`, in test [14], the liver cell % of control is 78% and 87.1% and 89.1%; the parasite % of control is 2.64% (inactive) and 20.3% (inactive) and 36.7% (inactive). Moreover, the call in test [3] was inactive.
For `CC[C@@H]1[C@H](F)C(=O)N[C@@H]1COc1nccc2cc(C(N)=O)c(OC)cc12`, in [2], the molecule was called inactive.
As to `OCCC#Cc1nc(-c2ccc(F)cc2)c(-c2ccncc2)n1CCCc1ccccc1`, in test [14], the liver cell % of control was 306% and 93.3% and 95.7%; the parasite % of control was 3.85% (inactive) and 44.3% (inactive) and 36.9% (inactive). Besides, the concentration at half-maximal activity (AC50) in [1] was 26.3 µM (active). The call in test [2] was inactive.
Turning to `COc1ccc2c(c1)C(c1ccc(F)cc1)=C(CN1CCCC1)CO2`, the call in test [1] and in test [2] was inactive.
For `COCC(=O)NC/C=C/c1ccc2ncnc(Nc3ccc(Oc4ccc(C)nc4)c(C)c3)c2c1`, the outcome in test [1] was inactive.
With `CC(=O)O/N=C1\C(=O)N(Cc2cc(Cl)ccc2Cl)c2ccc(Cl)cc21`, the AC50 in [1] is 23.5 µM (active). Moreover, in test [2], the concentration for half-maximal inhibition (IC50) was 8.33 µM (active).
On to `CC1CCN(c2cc(N3CCN(C)CC3)ccc2NC(=O)c2cc(C#N)c[nH]2)CC1`, for which the molecule was classed as inactive in test [3] and in test [2].
Regarding `CC/C(=C(/c1ccc(/C=C/C(=O)O)cc1)c1ccc2[nH]ncc2c1)c1ccc(F)cc1Cl`, in [1], the AC50 is 26.3 µM (active).
For `C=CC(=O)N1CCC(C2CCNc3c(C(N)=O)c(-c4ccc(Oc5ccccc5)cc4)nn32)CC1` (stereo not given), the outcome in [2] was inactive.
